Only some compounds are listed: those with a hit (about 19% of all), similar ones and a draw of the others.
TDP1 cell CPT: growth inhibition of DT40 Tdp1-/-;hTDP1 cells with camptothecin (screen for TDP1 inhibitors). chicken DT40 Tdp1-/-;hTDP1 cells + 20 nM CPT, ATP luminescence, 48 h. Potency, µM (series often up to 46.2 µM), for inactives: at the highest dose activity change, negative = growth inhibition, hits mostly inhibitors. hit rate 12% among 420,000; further: potency means the concentration at half of the fitted maximal effect; nearly all actives have a fitted effect of over 55% in size
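Cell growth measured by CellTiter-Glo luminescence after a minimum 48 h, 37 C compound exposure with 20 nM CPT in Tdp1-knockout DT40 cells stably expressing hTDP1, seeded 400/well; qHTS titration format.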
HT1080 IDH1KD tx: toxicity to HT-1080 IDH1 knockdown cells (counter line); HT-1080 IDH1 knockdown viability, ATP luminescence, 48 h; Potency, µM (titrated, usually from 46.1 µM), for inactives: at the top dose activity, negative = toxicity, actives largely listed as cytotoxic; hit rate 2% among 360,000;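 further: potency means the concentration at half of the fitted maximal effect; 0% = DMSO wells and -100% = cell-free medium wells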
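Knockdown cells (IDH1KD HT-1080) received compounds 2 h after plating at 750 cells/well and were kept 48 h at 37 °C in 5% FBS RPMI. A CellTiter-Glo luminescence read gave % activity for curve fitting.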
IL1B secr inh: inflammasome signaling inhibition, IL-1 beta readout | THP-1 LPS/ATP IL-1B secretion, AlphaLISA, 16 h; hits give low values | activity change, % at 57.5 µM | hit rate 4.7% among 360,000 | AID 743279; in the data active means activity change below about -50%; inconclusive means mostly about -30% to -49%
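THP-1 cells pretreated 1 hr with compounds (up to 57.5 uM final), then stimulated with LPS (250 ng/mL final) plus ATP (1.25 mM final); secreted IL-1B measured by AlphaLISA after 16 hr, decreased signal indicating inhibition.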
HT1080NT lethal: kills 2HG-producing HT-1080-NT fibrosarcoma cells; hit rate 1.6% among 360,000; Potency, µM (top dose mostly 46.1 µM), for the others: at the highest dose activity, negative = less viability, usual class: cytotoxic; HT-1080-NT fibrosarcoma viability, CellTiter-Glo ATP luminescence, 48 h;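 further: NT is the 2HG producing partner of a matched IDH1 knockdown line; potency means the concentration at half of the fitted maximal effect; 0% = DMSO-treated cells and -100% = media-only wells without cells; nearly all actives have a fitted effect of over 55% in size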
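Viability of the 2HG-overproducing fibrosarcoma line after 48 hours of compound exposure at 37 degrees C was determined by luminescence with CellTiter-Glo, and concentration-effect curves were then fitted and categorized.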
TDP1 cell noCPT: qHTS for Inhibitors of human tyrosyl-DNA phosphodiesterase 1 (TDP1): qHTS in cells in absence of CPT; hit rate 15% among 420,000; Potency, µM (doses to about 46.2 µM), without a hit: at the highest dose activity change, negative = growth inhibition, usual class: inhibitors; DT40 Tdp1-/- hTDP1 cells, no CPT, ATP luminescence, 48 h; further: potency means the concentration at half of the fitted maximal effect; nearly all actives have a fitted effect of over 55% in size
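Readout: luminescence from CellTiter-Glo after 30 min in the dark at RT. Cells: DT40 Tdp1-/- with stable hTDP1, 400/well. Exposure: compounds alone, ≥48 hr, 37 °C.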
Active calls of the source: *; i = inactive; ? = inconclusive; . = no result shown; [ ] = another dose, or the depositor's remark. Unless noted, the call rests on the fitted dose curve; in most records, active means well fitted curve in the direction sought with a large enough effect; inconclusive means small, poorly fitted or top-dose-only effect, or another doubt; inactive means no such curve, though single readings can be large; an effect the other way counts as inactive or inconclusive. Unless noted, on the % scale 0 is the no-effect control and ±100 the full control effect.

SMILES	TDP1 cell CPT	HT1080 IDH1KD tx	IL1B secr inh	HT1080NT lethal	TDP1 cell noCPT
CCCCN(C(=O)CCC(=O)Nc1cc(C)on1)C(C(=O)NC1CCCC1)c1cccc(OC)c1 (centres undefined)	8.2µM*	0%	12	-10%	?
CC(C)CSc1oc(-c2ccco2)nc1S(=O)(=O)c1ccccc1	?	8%	?	5%	26µM*
CCC(CNC(=O)c1c(C)nn(-c2ccccc2)c1Cl)c1ccccc1 (centres undefined)	23µM*	3%	-82*	7%	21µM*
COC(=O)CN1C(=O)COc2ccc(S(=O)(=O)NCc3ccccc3)cc21	0%	11%	8	3%	-14%
O=C(CCl)Nc1ccc(S(=O)(=O)NC2=NCCCCC2)cc1	18µM*	18µM*	-96*	?	13µM*
Cc1cc(=O)oc2c3c(cc(OCC(=O)NCc4ccncc4)c12)OC(C)(C)CC3	?	-15%	-7	-1%	23µM*
Cc1cc(Nc2ccc(Cl)cc2)n2cnnc2n1	2%	.	.	.	-21%
CC(=O)c1c(C)[nH]c(C(=O)COC(=O)c2ccc(C)s2)c1C	12%	-1%	20	0%	?
COc1cccc(Cn2c(=O)cnc3cnc(N(C)C)nc32)c1	?	.	.	.	-29%
COC(=O)c1ccccc1NC1=C/C(=N\S(=O)(=O)c2cccs2)c2ccccc2C1=O	3.3µM*	6.3µM*	-92*	21µM*	5.8µM*
Cc1cc(OCc2cc(C(=O)N(C)CCc3cnn(C)c3)no2)cc(C)c1Cl	13µM*	-23%	-59*	-13%	21µM*
Cc1cc(C)c2c(CC(=O)Nc3ccc(F)cc3)coc2c1	?	.	.	.	-30%
CN1CCN(CCCNC(=O)c2cc3c(=O)n(C)c4ccccc4c3s2)CC1	8.2µM*	-29%	-81*	?	12µM*
Cc1ccc(NC(=O)c2cc3c(s2)CCCC3)cc1S(=O)(=O)Nc1ccccc1Cl	16µM*	?	92	-4%	23µM*
O=C(Cc1ccc(Cl)cc1)Nc1ccc(CN2CCCCC2)cc1	-4%	-26%	?	?	-24%
C#CCOCCOCCOCCNc1nc(N2CCN(C(=O)CCCCCCCCCCNC(=O)Cn3cc(CCCCCN)nn3)CC2)nc(N2CCN(C(=O)CCCCCCCCCCNC(=O)[C@@H](CCC(=O)O)n3cc(CCCCCN)nn3)CC2)n1	?	7%	-17	1%	?
COc1cccc(C2C3=C(CC(C)(C)CC3=O)Nc3n[nH]c(C)c32)c1 (centres undefined)	7%	10%	42	-3%	8%
COc1ccc(Cl)cc1NC(=O)CSc1nc(N2CCOCC2)nc(N2CCOCC2)n1	?	8%	5	1%	?
CC(C)(C)c1ccc(C(=O)NCCNC(=O)c2ccco2)cc1	0%	-9%	41	0%	-22%
COc1cc(OC)c(NC(=O)CCc2nc(C3=CCN(Cc4cccc(Cl)c4)CC3)no2)cc1Cl	23µM*	.	.	.	8.2µM*
O=C(Nc1ccc(Br)cc1)c1cccc(S(=O)(=O)Nc2ccccn2)c1	-17%	-12%	i	-17%	16µM*
CCNc1ncc2nc(C)c(=O)n(C3CC3)c2n1	10%	.	.	.	0%
COc1ccccc1C(=O)Nc1c(C(=O)N2CCN(c3ccc(F)cc3)CC2)oc2ccccc12	-17%	.	.	.	-10%
CCOC(=O)N1CCC(N2Cc3cccc(C(=O)Nc4ccc(OC)c(OC)c4)c3C2=O)CC1	18µM*	3%	?	18%	?
Brc1cc2c(cc1Cn1c(-c3cncs3)nc3ccccc31)OCO2	-27%	-8%[9.24 µM]	-16	-3%	?
